In ChEMBL document CHEMBL4513216, “Probing the Open Global Health Chemical Diversity Library for Multistage-Active Starting Points for Next-Generation Antimalarials” (ACS Infect Dis, 2020):
The campaign covered roughly 69,000 compounds. About 8,600 (12%) showed an effect of 50% or more. Only a selection was taken, and strong results are over-represented in it overall.

test system: Plasmodium berghei; assay: Screen against P. berghei liver stage (PbLuc), transformed with Luciferase, at 10uM; assay type: functional, HepG2; conditions: tested at 10 uM

SMILES | INHIBITION
CCOc1cccc(C(=O)N2CCC3(CC2)[C@H](O)C[C@@H]3OC)c1 | -55.1%
NC(=O)C1CCN(C(=O)NCc2csc(Br)c2)CC1 | 16.9975%
CC(C)NC(=O)CN(C)C(=O)c1csc(Cc2ccccc2F)n1 | 23.1%
O=C(CCN1CCCN(c2nccs2)CC1)Nc1ccccc1 | 15.2%
c1ccc(-c2noc(CNC3CCCN(c4cccnn4)C3)n2)nc1 (stereo not given) | 45.4%
CC(C)n1[nH]c(=O)c2c1NC(=O)CC2c1cccc2cccnc12 (stereo not given) | -62.3%
O=C(CC1CC1)NCc1cn2c(n1)CN(C(=O)c1cccnc1)CC2 | -5.69%
CC(C)(C)CN1CCC(c2nnc(Cn3ccnc3)n2C2CC2)CC1 | 38%
CC(C)c1nnc(N2C[C@H]3CC[C@@H](C2)N(CC2CCC2)C3)s1 | 44.6%
O=C1[C@H]2CN(Cc3ccc(F)cc3)C[C@H]2CN1CCN1CCCC1 | 3.81%
N#Cc1cnc(N2CCC3(CC2)OCCO3)nc1N | 1.61%
CCOCCCn1c(NC(=O)c2cnc(C)s2)nc2ccccc21 | 57%
Cc1cc(C)n(C2CCCN(C(=O)c3cn4cccnc4n3)C2)n1 (stereo not given) | 31.9%
CC(C)N1CCc2c(C(=O)N3CCOCC3)nn(C)c2C1 | 42.1%
COc1cc(CN2CC[C@@]3(CCCO3)[C@@H](O)C2)ccc1F | 44.9%
Cc1ccc(-n2cnc(Cl)c2CO)cc1 | 40.9%
Cc1nc(C2CCCN(S(C)(=O)=O)C2)sc1Br (stereo not given) | -7.66%
Cc1nn(C)c(N2CCOCC2)c1CNC1CCc2cc(F)ccc21 (stereo not given) | 6%
CCOCC1CN(C(=O)N(C)C)Cc2nnn(CC3CC3)c21 (stereo not given) | -3.51%
OCCN1CCN(Cc2cc(Cl)cc3cccnc23)CC1 | 42.7%
Cc1nc(CN2CCCC2c2[nH]ncc2C(=O)N(C)C)cs1 (stereo not given) | 8.53%
CC(C)(C)CN[C@@H]1CO[C@H](CNC(=O)Nc2ccccc2)[C@H]1O | 41.1%

SMILES | INHIBITION
Cn1ccc(CN2CCC(Oc3ccccc3)CC2)cc1=O | 25.6%
Cc1nc[nH]c1-c1nc2cc(S(=O)(=O)N3CCCC3)ccc2n1C | 4.71%
C=C(C)COc1cccc(C(=O)NC(C)c2nnn[nH]2)c1 (stereo not given) | 52.1%
CCc1cc(N2CCC(NC3CCOCC3)CC2)nc(N(C)C)n1 | 29.1%
c1ccc(CN2CCCn3nnc(CNc4ncccn4)c3C2)nc1 | -18.4%
O=C(c1ccc(F)cc1)N1CCC2(CCN(Cc3ccccn3)C2=O)C1 (stereo not given) | 2.79%
Cn1cc(N2CC3(CCN(Cc4cccnc4)CC3)OCC2=O)cn1 | 22.9%
CCc1cc(-c2cc[nH]n2)nc(N2CCOCC2)n1 | 17.5%
O=C(NC1CCN(C(=O)C2CCCCC2)C1)c1ccncc1Cl (stereo not given) | 14.1%
O=C(N[C@H]1CN(c2nc(CO)cs2)C[C@@H]1C1CC1)C1CCCCC1 | 50.4%
c1cncc(CN2CCCn3nnc(CN4CCCCC4)c3C2)c1 | 16.8%
Fc1ccc(CNCCn2cccn2)c(Cl)c1 | 64.1%
Cc1cc(C(=O)N2CCCC(c3cc(C(F)(F)F)[nH]n3)C2)on1 (stereo not given) | 33.8%
CC(CNC(=O)N1CCN(CC(F)F)CC1)Cc1cccs1 (stereo not given) | -13.2%
O=C(NC1CC1)N1CCn2c(Cn3cccn3)cnc2C1 | 24.1%
CCn1cnnc1C1CCN(C(=O)c2cc3c(s2)CCCC3)CC1 | 13.3%
CSCCC(=O)N1CCc2c(ncnc2N2CCOCC2)C1 | -103%
O=C(CCc1ccccn1)NC1CCCN(C2Cc3ccccc3C2)C1 (stereo not given) | 51.1%
Cc1ccccc1Cn1cnc2oc(C)c(C(=O)O)c2c1=O | 0.348%
Cc1ccc(NC(=O)N2CCCC2)c(OCC2CCCO2)c1 (stereo not given) | -8.11%
O=C(Cc1ccccc1F)NCC1CCN(CCN2CCOCC2)C1 (stereo not given) | 64.7%
COCC(=O)N1CC(c2ccnc(Nc3ccc(C)cn3)n2)C1 | 6.32%

SMILES | INHIBITION
c1ccc(-c2cccc(N3CCC(NCCc4cscn4)CC3)c2)cc1 | 69.9%
Fc1ccc(CNCc2nnc3n2CC(C(F)(F)F)CC3)c(F)c1 (stereo not given) | 63%
Cc1noc2ncc(C(=O)NCC3CCCOC3)cc12 (stereo not given) | -6.45%
c1csc(CN2CCCN(c3ccc(Cn4ccnc4)cn3)CC2)c1 | 52.6%
CC(C)c1noc(CN2CCOCC2C)n1 (stereo not given) | 17.5%
O=C(NCc1csc(Br)c1)N1CCC(O)CC1 | -0.822%
O=C(c1ccc(F)cc1)N1CCC2(CC1)CC(N1CCOCC1)C2 | -24.5%
COc1ccc(OC)c(-c2nc(CN(C)Cc3noc(C)n3)c(C)o2)c1 | 31.1%
CCCC1COCCN1Cc1ccc(S(=O)(=O)NC)cc1 (stereo not given) | -6.39%
CC(C)c1nc(O)c2nnn(C[C@H]3CCCN(Cc4cccs4)C3)c2n1 | 2.55%
Cn1ccc2ccc(C(=O)N3CC[C@@]4(O)CCCC[C@H]4C3)cc21 | 18.3%
CCS(=O)(=O)CCN1CCCC1c1noc(C)n1 (stereo not given) | 16.8%
Cn1cc(N2CCCC(NCc3cccc4c3OCCCO4)C2)cn1 (stereo not given) | 11.1%
NCC(=O)N1CCCC1c1ccc(C(=O)NCc2ccoc2)s1 (stereo not given) | 64.5%
CN1CC(=O)N(c2cccnc2)CC12CCN(C(=O)c1cccnc1)C2 (stereo not given) | -13.3%
CCC[C@H]1CN(Cc2ccc(N(C)C)nc2)C[C@@H]1NC(=O)CCOC | 62.2%
c1ccc(OCCNC2CCN(c3ncccn3)CC2)cc1 | -32.6%
Cc1cc(C)nc(C2CCN(C(=O)c3c(C)noc3C)C2)n1 (stereo not given) | -8.12%
c1ccc(O[C@H]2CO[C@@]3(CCN(Cc4ccc5c(c4)OCO5)C3)C2)nc1 | 71.9%
CCO[C@@H]1CCN(C(=O)N(C)C)[C@@H]1Cc1cnn(C)c1 | 12.4%
Cc1ccc(C)c(C(C)NC(=O)N2CCC(n3cncn3)CC2)c1 (stereo not given) | -3.2%
Cc1ccc(CN2CCC(n3cc(CN4CCC(O)CC4)nn3)CC2)s1 | 7.43%

SMILES | INHIBITION
CCc1nc(C)c(-c2nccn2CC2CCN(C3CCCC3)CC2)[nH]1 | 22.5%
CC(NC(=O)N1CCCN(CC(F)F)CC1)c1ccco1 (stereo not given) | 62.3%
CN1CCN(C(=O)c2cncc(CC3CCCN(C)C3)c2)CC1 (stereo not given) | 37%
O=C(NC1CC1)c1cc(NC(=O)N2CCCC(O)C2)ccc1Cl (stereo not given) | 28.5%
CN(C)CCn1c(=O)oc2ccc(NC(=O)CC(C)(C)C)cc21 | -3.95%
COc1cc(C)c(C)cc1S(=O)(=O)N(C)CC(=O)Nc1ccon1 | 27.4%
CCc1cnc(C(C)NC(=O)N2CCCN(CC(F)F)CC2)s1 (stereo not given) | -37.8%
O=C1OCCC1N1CCN(c2ccc(O)cc2)CC1 (stereo not given) | 43.1%
CCn1ncnc1C(C)NC(=O)C1CCN(C(C)C)CC1 (stereo not given) | -1.64%
COc1ccc([C@@H]2CN(Cc3ccncc3)C[C@H]2c2cc[nH]n2)cc1 | 39.3%
CC(C)c1nnc(N2C[C@H]3CC[C@@H](C2)N(Cc2ccccc2)C3)s1 | 87.2%
CN(C)c1nc(N)nc(CN2CCC(c3ccccc3)CC2)n1 | 67.8%
CN(C(=O)c1ccccc1Cl)C1CCN(c2ccccn2)CC1 | 28.6%
COCc1nc(N(C)C)ncc1C(=O)OC | 66.5%
Cc1cnn(CC2CCCCN2C(=O)c2ccc(NC3CC3)nc2)c1 (stereo not given) | 42.45%
CCc1nc(N2CCC3(CC2)CC(=O)N(Cc2ccc(Cl)cc2)C3)no1 | -88.1%
COCC(=O)NC1CC2(CCN(Cc3ccco3)CC2)c2ccccc21 (stereo not given) | 32.4%
COCCOCC(=O)Nc1nc2c(OC)cc(F)cc2s1 | 7.65%
CN1CCC2(CC1)CN(C(=O)c1ccncc1)Cc1ccccc12 | 57.9%
O=C1CC(c2ccc(CO)o2)c2cnn(Cc3ccco3)c2N1 (stereo not given) | 67.6%
Cc1cnn(CC2CN(Cc3nc4ccccc4o3)CCO2)c1 (stereo not given) | -61.4%
CS(=O)(=O)NCc1cnc2n1CCN(Cc1ccoc1)CC2 | 33%

SMILES | INHIBITION
O=C(Nc1ccc(Cl)cc1)c1nn(C2CCS(=O)(=O)C2)c2c1CCCC2 (stereo not given) | 26.7%
Cn1nc(Cn2cccc2)c2c1CN(Cc1ccoc1)C2 | 24.6%
CC(=O)Nc1nc(-c2ccc(C)c(C)c2)c[nH]1 | 7.22%
CC(CN1CC[C@@H]2CCCC[C@@H]2C1)n1cnc2ccccc21 (stereo not given in full) | 3.58%
COCC(=O)N1CCC2(CC1)CN(CC1CC1)c1ccc(F)cc12 | 77.4%
CC(C(=O)Nc1ccc(Cl)cn1)N1CCc2nn(C)c(=O)cc2C1 (stereo not given) | 6.23%
Cn1ncc2c(N[C@@H]3C[C@H]4CC[C@@H]3C4)nc(-c3ccncc3)nc21 | 35.1%
Cc1cccn2c(=O)cc(OC(=O)c3ccccc3)nc12 | -19.7%
c1ccc2c(c1)CCN(c1nc(-c3ccncc3)nc3c1CCNC3)C2 | 58%
CN(C)c1ncc(CNC(=O)Nc2ccc(C(F)(F)F)cc2)n1C | 78.6%
COc1ccc(C(N)=O)cc1NCc1ncc(-c2cccs2)o1 | 69.7%
Cc1cnn(C2CCCN(C(=O)CCCn3ccnc3C)C2)c1 (stereo not given) | 9.54%
Cc1cc(C[C@@H]2CCC[C@H]2NCc2c[nH]nc2-c2ccccc2)on1 | 5.56%
CN1C[C@@H](O)[C@]2(CCN(C(=O)c3ccccc3)C2)S1(=O)=O | 8.61%
Cc1ccc2snc(C(=O)N3CCN(C(=O)NCCC(C)C)CC3)c2c1 | 28.4%
CCN(Cc1ccc(O)c(C(=O)O)c1)CC1CCOCC1 | 7.65%
CN(Cc1ccccc1)S(=O)(=O)N1C[C@H](C2CC2)[C@@H](N)C1 | -43.1%
CN(C(=O)Cc1ccc(F)cc1)C1CCN(c2ccccn2)CC1 | -1.14%
CN(Cc1ccco1)[C@@H]1CN(C(=O)c2ccnnc2)C[C@@H]2CCCO[C@@H]21 | 18.5%
Cc1cc(N2CCCC(O)(CN(C)C)C2)c2cc3c(cc2n1)OCO3 (stereo not given) | 11.6%
CCOC1CC2(CCN(C(=O)COC)CC2)c2cc(F)ccc21 (stereo not given) | 19.8%
Cc1noc(C)c1CCC(=O)NCC1(O)CCCN(c2ccccn2)C1 (stereo not given) | 30.4%
